Laboratory results from PubChem BioAssay (NCI).
The panel holds about 83,000 compounds, 20% with a hit somewhere; the sample as a whole holds those more often.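 Assay: single dose, 48 h. Readout: percent growth (0 = no net growth; negative = cell death). Active: <10.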 Unmarked numbers belong to inactive results. Active and inactive are the calls of the source.

Columns and labels:
Test in all cases: NCI-60 one-dose screen, 48 h (100 = growth as untreated, 0 = no growth, -100 = all killed)
Settings in all cases: 10 µM unless noted
DU-145 prostate = test system: DU-145 prostate
K-562 leukemia = test system: K-562 leukemia
MALME-3M melanoma = test system: MALME-3M melanoma
MDA-MB-231 breast = test system: MDA-MB-231 breast
RXF 393 renal = test system: RXF 393 renal
SF-268 CNS = test system: SF-268 CNS
SF-295 CNS = test system: SF-295 CNS
SF-539 CNS = test system: SF-539 CNS
UACC-257 melanoma = test system: UACC-257 melanoma
M14 melanoma = test system: M14 melanoma
HCT-15 colon = test system: HCT-15 colon
HT29 colon = test system: HT29 colon
SNB-75 CNS = test system: SNB-75 CNS
SNB-19 CNS = test system: SNB-19 CNS
U251 CNS = test system: U251 CNS
PC-3 prostate = test system: PC-3 prostate
SK-MEL-5 melanoma = test system: SK-MEL-5 melanoma
UACC-62 melanoma = test system: UACC-62 melanoma
LOX IMVI melanoma = test system: LOX IMVI melanoma
SK-MEL-28 melanoma = test system: SK-MEL-28 melanoma

Structure (SMILES)	growth (DU-145 prostate)	growth (K-562 leukemia)	growth (MALME-3M melanoma)	growth (MDA-MB-231 breast)	growth (RXF 393 renal)	growth (SF-268 CNS)	growth (SF-295 CNS)	growth (SF-539 CNS)	growth (UACC-257 melanoma)	growth (M14 melanoma)	growth (HCT-15 colon)	growth (HT29 colon)	growth (SNB-75 CNS)	growth (SNB-19 CNS)	growth (U251 CNS)	growth (PC-3 prostate)	growth (SK-MEL-5 melanoma)	growth (UACC-62 melanoma)	growth (LOX IMVI melanoma)	growth (SK-MEL-28 melanoma)
C=C(C)[C@@H]1CC[C@]2(C(=O)OC)CC[C@]3(C)[C@H](CC[C@@H]4[C@@]5(C)CC/C(=N\OCCC(=NCCC#N)NOCCC#N)C(C)(C)[C@@H]5CC[C@]43C)[C@@H]12	27.5% [100 µM]	5.42% [100 µM] (active)	25.3% [100 µM]	5.09% [100 µM] (active)	-43.1% [100 µM] (active)	29.1% [100 µM]	36.6% [100 µM]	-2.29% [100 µM] (active)	8.82% [100 µM] (active)	26.6% [100 µM]	34.3% [100 µM]	3.88% [100 µM] (active)	18.4% [100 µM]	28.9% [100 µM]	-39.7% [100 µM] (active)	4.49% [100 µM] (active)	-84.7% [100 µM] (active)	-25.8% [100 µM] (active)	14.6% [100 µM]	29.2% [100 µM]
Cc1cccc(C[C@H](NC(=O)Nc2ccc(Cl)cc2F)C(=O)N[C@@H]2C(=O)N3C[C@H](O)C[C@H]3C(=O)N3CCCC[C@H]3C(=O)N[C@@H](C)C(=O)N3C[C@H](C)C[C@H]3C(=O)O[C@H]2C)c1	15.1%	12.5%	7.7% (active)	-32.6% (active)	-18.1% (active)	11.6%	-21.3% (active)	7.42% (active)	14.9%	3.02% (active)	27.9%	-10.5% (active)	4.64% (active)	16.2%	16.4%	7.99% (active)	-70.4% (active)	-26.1% (active)	9.07% (active)	0.552% (active)
Cc1cccc(/C=C2\N=C(c3ccccc3)N(c3ccc(S(N)(=O)=O)cc3)C2=O)c1	97%	90.9%	82.7%	96.7%	102%	91.4%	86.5%	72.2%	94.4%	107%	91.8%	86.1%	49.9%	80.1%	95.1%	92.9%	88.5%	92.8%	99%	101%
C=CCCCCCCCCC(=O)OC(C)C	101%	107%	78.9%	97.4%	93.2%	96.9%	98.8%	104%	94.9%	96.4%	99.1%	98.6%	103%	105%	96.1%	99.7%	95.9%	105%		104%
O=C(O)c1cn(C2CC2)c2cc(N3CCN(Cc4cc(Cl)ccc4O)CC3)c(F)cc2c1=O	95.2%	46.5%	80.7%	71.3%	60.2%	75.8%	34.3%	74%	80.7%	59.2%	45.7%	44.9%	67.6%	60.2%	36.6%	54.7%	58.8%	54.9%	57.1%	71.7%
CC(C)C1=NOC(=O)C1=Cc1cn(-c2cccnc2)nc1-c1ccccc1	104%	72.7%	111%	96%	64.8%	102%	98.1%	104%	111%	103%	94.2%	99.1%	88.4%	93.9%	83.5%	94.1%	102%	90.4%		112%
Cc1cc(C)c(O)c(CNCCCNCc2cc(C)cc(C)c2O)c1	87.8%	15.3%	-65.9% (active)	35.8%	47.9%	74.7%	30.3%	-11.8% (active)	4.87% (active)	-65.8% (active)	34.9%	70.9%	59.6%	68.9%	51.3%	64.8%	61.9%	12.6%	39.8%	62.4%
